MITF primary: MITF inhibitors, primary screen, biochemical, AlphaScreen, human; Microphthalmia-associated transcription factor (Homo sapiens), O75030; AlphaScreen MITF homodimerization, bead proximity signal; inhibition, % at 2.6 µM; hit rate 0.91% among 650,000; in the data active means inhibition above about 50%;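 further: 0% = vehicle wells with protein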
GPR151 ag: activators of human GPR151, primary screen, cell-based, PathHunter beta-arrestin, luminescence | PathHunter beta-arrestin GPR151 cells | activation, % at 11.2 µM | G-protein coupled receptor 151 (Homo sapiens), Q8TDV0 | AID 1508602, 2020 | hit rate 1% among 650,000; in the data active means activation above about 4.9%;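 further: 0% = median of compound wells and 100% = cells with positive control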
TEAD-YAP inh: TEAD-YAP interaction inhibition, primary screen, TEAD-YAP interaction inhibitor project, luminescence, HEK-TIYL cells; TEAD-Gal4/YAP UAS-luciferase luminescence; inhibition, % at 9.12 µM; hit rate 1.4% among 640,000; AID 1259422, 2018; in the data active means inhibition above about 32%;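 further: 0% = median of test compound wells and 100% = reference inhibitor wells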
FBW7 activator: FBW7 E3 ligase activators, primary screen, biochemical, AlphaScreen, human | AlphaScreen FBW7–phospho-cyclin E peptide binding, activator screen | F-box/WD repeat-containing protein 7 (Homo sapiens), Q969H0 | hit rate 0.13% among 650,000 | normalized activity (activation), % at 26.1 µM; in the data active means normalized activity above about 1.9%;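 further: purified mutant Fbw7 with reduced substrate affinity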
Target sequence (Q969H0 whole entry, looked up): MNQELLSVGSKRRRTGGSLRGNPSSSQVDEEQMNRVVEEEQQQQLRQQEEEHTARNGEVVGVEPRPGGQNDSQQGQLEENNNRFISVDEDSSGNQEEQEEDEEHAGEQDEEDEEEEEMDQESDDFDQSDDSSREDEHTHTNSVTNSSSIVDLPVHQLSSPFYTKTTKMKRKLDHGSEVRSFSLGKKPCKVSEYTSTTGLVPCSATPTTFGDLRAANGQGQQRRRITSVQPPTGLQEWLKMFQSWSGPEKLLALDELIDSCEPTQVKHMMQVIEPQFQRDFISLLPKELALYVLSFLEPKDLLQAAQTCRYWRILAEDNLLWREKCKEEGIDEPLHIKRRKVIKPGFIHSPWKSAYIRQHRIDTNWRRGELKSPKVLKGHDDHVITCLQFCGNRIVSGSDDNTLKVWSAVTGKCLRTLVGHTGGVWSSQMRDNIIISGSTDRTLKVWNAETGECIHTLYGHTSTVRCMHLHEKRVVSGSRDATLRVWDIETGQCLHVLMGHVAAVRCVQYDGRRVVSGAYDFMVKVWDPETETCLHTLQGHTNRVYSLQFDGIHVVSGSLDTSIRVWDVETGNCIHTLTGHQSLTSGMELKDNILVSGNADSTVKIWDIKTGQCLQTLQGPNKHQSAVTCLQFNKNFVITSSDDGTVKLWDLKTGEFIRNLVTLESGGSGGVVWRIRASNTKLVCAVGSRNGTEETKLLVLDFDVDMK
An asterisk follows results filed as active; ! = a repeat was not active. The list is not random: actives were taken first. Their share in the collection is about 3.4%.

SMILES	MITF primary	GPR151 ag	TEAD-YAP inh	FBW7 activator
Cc1[nH]ccc2c1[nH]c1cc(=O)ccc12	27	-1	37*!	0
O=C(CCc1nnc(CCc2c[nH]c3ccccc23)o1)N1CCN(CC2CC2)CC1	-7	0	7	0
CC(C)CC(=O)Nc1ccc2nn(-c3ccccc3)nc2c1	10	-1	-49	3.0*
Cc1cc(NC(=O)c2oc3ccccc3c2C)ccc1-c1cc2ccccc2oc1=O	14	-1	15	0
CCCc1ccc(/C=C/c2ccccc2)nc1	16	-4	34*	0
CC1C(O)=C(c2nc3ccccc3[nH]2)c2nc(=O)c3ccccc3n21 (stereo not drawn)	17	-1	54*	-1
CCCCN(CC)C(=O)c1ccc([N+](=O)[O-])cc1	11	-1	-1	0
COC(=O)C1=CN(Cc2ccc(OC)cc2)C=C(C(=O)OC)C1c1ccc(OC)c(OCc2ccccc2)c1	-3	-1	50*	0
COc1cc(C2C=C(c3cccc(NC(C)=O)c3)Nc3ncnn32)cc(OC)c1OC (stereo not drawn)	1	1	52*	0
COc1ccccc1N=C/C(C(=O)C(F)(F)F)=C(\O)c1cccs1	13	-2	50*	1
Cc1ccc(-c2n[nH]c(CNC(=O)C3CCCC3)n2)cc1	9	2	-6	0
COc1ccc(NC(=S)c2ccccn2)cc1	2	-11	60*	0
O=C(CN1CCCC1)N/N=C/c1c(O)ccc2ccccc12	58*	0	88*	-2
Cc1ccc2c(c1)C1CN(C)CCC1N2C(=O)c1cc2ccccc2o1 (stereo not drawn)	18	0	-2	0
Cc1ccc(-c2ccc3c(c2)CC(CNC(=O)Cc2nc(-c4ccccc4)n[nH]2)O3)nc1 (stereo not drawn)	7	1	1	0
CC(=O)Nc1nc(-c2ccc3c(c2)CCN3C(=O)C2CCCCC2)c(C)s1	20	1	78*	0
Oc1c(CN2CCOCC2)cc(COCc2ccccc2)c2cccnc12	86*	-1	74*	-1
CCc1ccccc1NC(=O)Cn1c(=O)oc2cc(S(=O)(=O)N3CCCC3)ccc21	0	0	11	0
Cc1ccc(/C=N/NC(=O)CNc2ccccc2C)cc1	-15	-1	44*	0
Cc1c(C)n(CC(O)CNc2ccccc2)c2ccccc12 (stereo not drawn)	59*	3	0	0
CC(=O)Nc1nc2ccc(NC(=O)c3c([N+](=O)[O-])cnn3C)cc2s1	7	-1	53*	0
O=C(CCCC(=O)OCC(=O)c1ccccc1)Nc1ccccc1	4	0	-1	0
CCC(=O)Nc1ccc2nn(-c3ccccc3)nc2c1	0	-2	37*	0
COc1ccc(-c2nnc(Sc3ccc([N+](=O)[O-])cn3)n2-c2ccccc2)cc1OC	15	-2	55*	0
CCOC(=O)C1=C(C)N=c2s/c(=C3\C(=O)N(CC(N)=O)c4ccccc43)c(=O)n2C1c1ccccc1Cl (stereo not drawn)	-12	-1	-6	0
SMILES	MITF primary	GPR151 ag	TEAD-YAP inh	FBW7 activator
O=C1CC(n2nnn(-c3ccc4c(c3)OCO4)c2=S)C2COC1O2 (stereo not drawn)	-3	-1	-4	1
CCN(C(=O)CSc1nc2c(sc(=S)n2-c2ccc(C)c(C)c2)c(=O)n1-c1ccccc1)c1cccc(C)c1	1	-2	-3	0
Cc1nc(NCCNC(=O)COc2ccccc2)c2c3c(sc2n1)CCCC3	2	0	45*	0
CCN(CC)c1ccc(N2CCN(S(=O)(=O)c3cc(C)ccc3OC)CC2)nn1	9	1	54*	0
Cc1ccc(N2C(N)=C(C#N)C(c3ccc4c(c3)OCO4)C3=C2CC(C)(C)CC3=O)cc1 (stereo not drawn)	-11	-2	42*	0
COc1ccc2oc(=O)c(C(=O)Nc3cc(C)ccn3)cc2c1	-5	1	34*	0
COCC(=O)N/N=C(\C)CC(=O)NCc1ccc(OC)cc1	10	-1	-14	2.1*
CCCCCn1c(SCc2cccc(Cl)c2)nc2cc(C(=O)N3CCN(C(=O)OCC)CC3)ccc2c1=O	19	0	4	0
CCOC(=O)c1cnc2c(OC)cccc2c1NC1CCCCCC1	3	3	66*	0
Cc1ccc(/C=C/c2nc(N)nc(-c3ccccc3O)n2)o1	-22	0	-7	0
COc1ccccc1C1C(C(C)=O)=C(O)C(=O)N1CC1CCCO1 (stereo not drawn)	-3	0	0	0
O=C(CN1CCCc2ccccc21)N/N=C/c1ccc(Cl)cc1	-7	0	36*	0
COC1(C)N(c2ccc(C)cc2)CC(=Nc2ccc(C)cc2)N1c1ccc(C)cc1 (stereo not drawn)	9	1	38*	0
O=C(COc1ccccc1-c1ccccc1)NN=C1CCCC1	5	2	61*	0
CC(C)C(OC(=O)c1cnccn1)C(=O)NC1CCCC1 (stereo not drawn)	1	0	14	0
COc1ccc(C(=O)Nc2ccc(OCc3ccccc3)cc2)c(OC)c1	15	-1	90*	0
COCCN1C(=O)C(=O)/C(=C(\O)c2ccccc2)C1c1ccccc1F (stereo not drawn)	22	0	9	0
O=c1c2cn[nH]c2nc(SCc2ccc(C(F)(F)F)cc2)n1-c1cccc(C(F)(F)F)c1	-9	1	-5	0
COc1cc(OC)cc(C(=O)N2CCN(Cc3ccc(F)cc3)CC2)c1	51	1	-5	0
COc1ccc(-n2nc([N+](=O)[O-])c(=Nc3cc(C)ccc3C)n2O)cc1	3	-1	-11	-1
CCCNC1=C(N2CCCCC2)C(=O)c2ccccc2C1=O	23	-1	93*	1
CS(=O)(=O)c1ccc(CN(Cc2ccccn2)C(=O)c2ccccc2)cc1	10	-1	-3	0
c1ccc(-c2nc(-c3cccnc3)cc(N3CCN(c4ccccn4)CC3)n2)cc1	11	1	2	0
COc1cc(CN2CCC(N3CCOCC3)CC2)cc(OC)c1OC	24	0	-2	1
O=C1OC(c2ccc(Cl)c([N+](=O)[O-])c2)=N/C1=C\c1cccc(Br)c1	6	-1	-5	0
SMILES	MITF primary	GPR151 ag	TEAD-YAP inh	FBW7 activator
Cn1c(-c2cccc([N+](=O)[O-])c2)cnc1NCc1ccc(F)cc1	38	0	-4	0
CC(=O)Oc1cc(OC(C)=O)c2c(=O)c(-c3ccc4c(c3)OCCCO4)coc2c1	3	-1	70*	0
O=C(N/N=C/c1ccccc1)c1ccccc1[N+](=O)[O-]	5	1	0	0
COc1ccccc1NC(C)C(=O)N/N=C/c1cc([N+](=O)[O-])ccc1O (stereo not drawn)	31	1	22	-1
Cc1ccc2oc(=O)c3cnn(CC(=O)Nc4cccnc4Cl)c3c2c1	7	0	1	1
Cc1cccc(/C=N\NC(=O)c2ccccc2Cl)c1O	-2	1	-61	0
CC(=O)N(C1=C(N2CCCC2)C(=O)c2ccccc2C1=O)c1ccc(Cl)c(Cl)c1	21	-3	14	0
